Laboratory results: PubChem BioAssay AID1159580 (chemical genetic matrix, 2015)
“And” between values parts separate entries of the source, which are not always exact repeats. Identical values can stand only once. Screen size: about 5,500 compounds; about 2,000 (36%) were called active. About 18% were inconclusive and are not listed. The list shows a part of the results. A number with no mark means an inactive call. Rule as the data show it: active = normalized growth mostly below about 0.91 (no sharp cut-off); inconclusive = no clear call, values can overlap the other calls; inactive = mostly above about 0.92.

Assay: chemical genetic growth profiling, strain panel (AID 1159580);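 also: tested at 20 µM; growth read once vehicle control cultures reached saturation at 30 °C; 1 = growth at the plate median or of vehicle wells; lower values mean less growth of the strain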
Details: S. cerevisiae deletion strains, growth OD

O=C1c2ccccc2C(=O)c2c1ccc(O)c2O
normalized growth (locus YAL021C, strain ccr4, hits give low values): 0.213 (active)
normalized growth (locus YAL026C, strain drs2, hits give low values): 0.273 (active)
normalized growth (locus YAL030W, strain snc1, hits give low values): 0.578 (active)
normalized growth (locus YBL061C, strain skt5, hits give low values): 0.44 (active)
normalized growth (locus YBR009C, strain hhf1, hits give low values): 0.532 (active)
normalized growth (locus YBR021W, strain FUR4, hits give low values): 0.671 (active)
normalized growth (locus YBR023C, strain chs3, hits give low values): 0.38 (active)
normalized growth (locus YBR171W, strain sec66, hits give low values): 0.681 (active)
normalized growth (locus YBR229C, strain ROT2, hits give low values): 0.399 (active)
normalized growth (locus YBR231C, strain swc5, hits give low values): 0.3 (active)
normalized growth (locus YBR279W, strain paf1, hits give low values): 0.512 (active)
normalized growth (locus YCL011C, strain gbp2, hits give low values): 0.501 (active)
normalized growth (locus YCL016C, strain dcc1, hits give low values): 0.564 (active)
normalized growth (locus YCL029C, strain bik1, hits give low values): 0.342 (active)
normalized growth (locus YCL061C, strain MRC1, hits give low values): 0.608 (active)
normalized growth (locus YCL069W, strain vba3, hits give low values): 0.52 (active)
normalized growth (locus YCR088W, strain abp1, hits give low values): 0.679 (active)
normalized growth (locus YDL005C, strain med2, hits give low values): 0.663 (active)
normalized growth (locus YDL035C, strain GPR1, hits give low values): 0.231 (active)
normalized growth (locus YDL040C, strain nat1, hits give low values): 0.703 (active)
normalized growth (locus YDL074C, strain BRE1, hits give low values): 0.178 (active)
normalized growth (locus YDL101C, strain DUN1, hits give low values): 0.235 (active)
normalized growth (locus YDL185W, strain tfp1, hits give low values): 0.816 (active)
normalized growth (locus YDL192W, strain arf1, hits give low values): 0.301 (active)
normalized growth (locus YDR001C, strain nth1, hits give low values): 0.722 (active)
normalized growth (locus YDR069C, strain doa4, hits give low values): 0.401 (active)
normalized growth (locus YDR101C, strain arx1, hits give low values): 0.549 (active)
normalized growth (locus YDR137W, strain rgp1, hits give low values): 0.261 (active)
normalized growth (locus YDR159W, strain sac3, hits give low values): 0.722 (active)
normalized growth (locus YDR162C, strain NBP2, hits give low values): 0.0628 (active)
normalized growth (locus YDR195W, strain ref2): 0.892
normalized growth (locus YDR297W, strain sur2, hits give low values): 0.559 (active)
normalized growth (locus YDR318W, strain mcm21, hits give low values): 0.34 (active)
normalized growth (locus YDR334W, strain swr1, hits give low values): 0.298 (active)
normalized growth (locus YDR335W, strain msn5, hits give low values): 0.56 (active)
normalized growth (locus YDR388W, hits give low values): 0.149 (active)
normalized growth (locus YDR392W, strain spt3, hits give low values): 0.321 (active)
normalized growth (locus YDR502C, strain sam2, hits give low values): 0.391 (active)
normalized growth (locus YEL003W, strain gim4, hits give low values): 0.504 (active)
normalized growth (locus YEL037C, strain rad23, hits give low values): 0.552 (active)
normalized growth (locus YEL061C, strain CIN8 (second series), hits give low values): 0.694 (active)
normalized growth (locus YEL061C, strain CIN8, hits give low values): 0.39 (active)
normalized growth (locus YER015W, strain faa2, hits give low values): 0.39 (active)
normalized growth (locus YER016W, strain bim1, hits give low values): 0.675 (active)
normalized growth (locus YER110C, hits give low values): 0.412 (active)
normalized growth (locus YER111C, strain swi4, hits give low values): 0.566 (active)
normalized growth (locus YER155C, strain BEM2 (second series), hits give low values): 0.441 (active)
normalized growth (locus YER155C, strain BEM2, hits give low values): 0.276 (active)
normalized growth (locus YER167W, strain BCK2, hits give low values): 0.245 (active)
normalized growth (locus YFR010W, strain ubp6, hits give low values): 0.557 (active)
normalized growth (locus YGL078C, strain dbp3, hits give low values): 0.872 (active)
normalized growth (locus YGL086W, strain mad1, hits give low values): 0.291 (active)
normalized growth (locus YGL167C, strain pmr1, hits give low values): 0.554 (active)
normalized growth (locus YGL173C, strain kem1, hits give low values): 0.248 (active)
normalized growth (locus YGL227W, strain vid30, hits give low values): 0.777 (active)
normalized growth (locus YGL240W, strain doc1, hits give low values): 0.442 (active)
normalized growth (locus YGL248W, strain PDE1, hits give low values): 0.21 (active)
normalized growth (locus YGL253W, strain hxk2, hits give low values): 0.295 (active)
normalized growth (locus YGR078C, strain PAC10, hits give low values): 0.182 (active)
normalized growth (locus YGR135W, strain pre9, hits give low values): 0.394 (active)
normalized growth (locus YGR252W, strain gcn5, hits give low values): 0.456 (active)
normalized growth (locus YHR013C, strain ard1, hits give low values): 0.427 (active)
normalized growth (locus YHR027C, strain rpn1, hits give low values): 0.349 (active)
normalized growth (locus YHR030C, strain SLT2, hits give low values): 0.613 (active)
normalized growth (locus YHR079C, strain IRE1 (second series), hits give low values): 0.434 (active)
normalized growth (locus YHR079C, strain IRE1, hits give low values): 0.67 (active)
normalized growth (locus YHR094C, strain hxt1, hits give low values): 0.417 (active)
normalized growth (locus YHR129C, strain ARP1, hits give low values): 0.216 (active)
normalized growth (locus YHR142W, strain chs7, hits give low values): 0.339 (active)
normalized growth (locus YHR200W, strain rpn10, hits give low values): 0.488 (active)
normalized growth (locus YIL066C, strain RNR3, hits give low values): 0.174 (active)
normalized growth (locus YIL073C, strain SPO22, hits give low values): 0.221 (active)
normalized growth (locus YIL125W, strain kgd1, hits give low values): 0.864 (active)
normalized growth (locus YIR030C, strain dcg1, hits give low values): 0.466 (active)
normalized growth (locus YJL092W, strain hpr5, hits give low values): 0.665 (active)
normalized growth (locus YJL095W, strain BCK1 (second series), hits give low values): 0.22 (active)
normalized growth (locus YJL095W, strain BCK1, hits give low values): 0.0992 (active) and 0.647 (active)
normalized growth (locus YJL115W, strain asf1, hits give low values): 0.644 (active)
normalized growth (locus YJL129C, strain trk1, hits give low values): 0.33 (active)
normalized growth (locus YJL134W, strain LCB3, hits give low values): 0.309 (active)
normalized growth (locus YJL154C, strain vps35, hits give low values): 0.718 (active)
normalized growth (locus YJL164C, strain tpk1, hits give low values): 0.414 (active)
normalized growth (locus YJL166W, strain qcr8, hits give low values): 0.446 (active)
normalized growth (locus YJL168C, strain set2, hits give low values): 0.52 (active)
normalized growth (locus YJL187C, strain SWE1 (second series), hits give low values): 0.192 (active)
